For experiment [1], the target named is T1, GST-Dm-Relish (Drosophila melanogaster, UniProt Q94527 99-473).
T1 sequence: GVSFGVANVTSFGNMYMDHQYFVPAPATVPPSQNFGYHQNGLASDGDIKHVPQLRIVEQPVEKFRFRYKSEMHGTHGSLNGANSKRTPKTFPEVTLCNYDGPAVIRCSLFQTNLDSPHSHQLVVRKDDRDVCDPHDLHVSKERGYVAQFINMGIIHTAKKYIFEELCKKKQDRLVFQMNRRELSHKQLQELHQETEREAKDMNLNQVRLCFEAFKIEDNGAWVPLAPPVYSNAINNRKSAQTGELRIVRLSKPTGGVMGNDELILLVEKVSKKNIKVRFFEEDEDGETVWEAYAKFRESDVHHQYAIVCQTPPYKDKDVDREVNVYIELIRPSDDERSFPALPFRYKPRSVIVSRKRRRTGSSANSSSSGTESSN
The experiment is described as follows: protein-binding microarray (PBM); PBM: ~300 nM protein, 6 mM HEPES pH 7.8, 80 mM KCl, 0.5 mM EDTA, 0.5 mM EGTA, 6% glycerol, 35 ng/ul poly-dIdC, 1% milk, 1 h, room temperature; Ap Aiptasia and Nv Nematostella (sea anemones) / Co Capsaspora / Aq Amphimedon (sponge) / Dm Drosophila / Hu human; RHD is the Rel homology domain; high values mean tight binding. Particulars: dsDNA, one strand shown.

Experiment [2] has as its target T2, GST-Aq-NF-kB (Amphimedon queenslandica, UniProt A9Y5G7 2-389).
T2 sequence: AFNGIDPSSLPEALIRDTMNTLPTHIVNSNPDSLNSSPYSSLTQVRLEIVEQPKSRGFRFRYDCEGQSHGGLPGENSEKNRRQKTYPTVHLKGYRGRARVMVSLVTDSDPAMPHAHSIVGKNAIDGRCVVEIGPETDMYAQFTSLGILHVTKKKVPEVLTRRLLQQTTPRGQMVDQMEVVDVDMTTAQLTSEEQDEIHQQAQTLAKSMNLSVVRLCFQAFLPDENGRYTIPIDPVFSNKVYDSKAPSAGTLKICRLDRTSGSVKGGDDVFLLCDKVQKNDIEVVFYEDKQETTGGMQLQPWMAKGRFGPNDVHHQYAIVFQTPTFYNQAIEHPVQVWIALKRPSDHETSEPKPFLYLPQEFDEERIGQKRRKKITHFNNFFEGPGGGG
The experiment is described as above. Particulars: dsDNA, one strand shown.

In the case of “CCGATTAACATCATAAAATTCCATGATGTTAATCGGGTCTTGATTCGCTTGACGCTGCTG”, the binding signal amounted to 1.32 z-score in experiment [1] and 1.26 z-score in experiment [2].

For the sequence “CCGATTAACATCAGGAAATTACATGATGTTAATCGGGTCTTGATTCGCTTGACGCTGCTG”, the binding signal in experiment [1] stood at 5.09 z-score; in experiment [2], 1.17 z-score.

Turning to “CCGATTAACATCAGGGATGCCCATGATGTTAATCGGGTCTTGATTCGCTTGACGCTGCTG”, the binding signal in experiment [1] worked out at 6.66 z-score; in experiment [2], 2.22 z-score.

Turning to “CCGATTAACATCAAAAAAACTCCTGATGTTAATCGGGTCTTGATTCGCTTGACGCTGCTG”, the figures for the binding signal in experiment [1] and in experiment [2] were 3.63 z-score and 1.83 z-score, respectively.

Consider “CCGATTAACATCAAAAATTTCCGTGATGTTAATCGGGTCTTGATTCGCTTGACGCTGCTG”, for which the binding signal in experiment [1] came out at 1.61 z-score; in experiment [2], 2.63 z-score.

As for “CCGATTAACATCAGAGGAATTCCTGATGTTAATCGGGTCTTGATTCGCTTGACGCTGCTG”, the binding signal in experiment [1] amounted to 2.63 z-score; in experiment [2] it was 2.12 z-score.

Take “CCGATTAACATCAACAAAATTCCTGATGTTAATCGGGTCTTGATTCGCTTGACGCTGCTG”: the binding signal in experiment [1] is 1.6 z-score; in experiment [2], 1.34 z-score.

“CCGATTAACATCAAAAAATTCCTTGATGTTAATCGGGTCTTGATTCGCTTGACGCTGCTG”: the binding signal in experiment [1] worked out at 2.73 z-score; in experiment [2] it was 2.21 z-score.

For “CCGATTAACATCACGTAAATTCCTGATGTTAATCGGGTCTTGATTCGCTTGACGCTGCTG”, the results for the binding signal in experiment [1] and in experiment [2] were 1.43 z-score and 1.08 z-score, respectively.

For the sequence “CCGATTAACATCAAAAAAAATCCTGATGTTAATCGGGTCTTGATTCGCTTGACGCTGCTG”, the binding signal in experiment [1] was determined as 3.09 z-score; in experiment [2], 2.68 z-score.

For the sequence “CCGATTAACATCAGGAAACCCACTGATGTTAATCGGGTCTTGATTCGCTTGACGCTGCTG”, the binding signal turned out to be 3.86 z-score in experiment [1] and 1.01 z-score in experiment [2].

As to “CCGATTAACATCAGGAATCTCCATGATGTTAATCGGGTCTTGATTCGCTTGACGCTGCTG”, the binding signal stood at 1.01 z-score in experiment [1] and 1.6 z-score in experiment [2].

Take “CCGATTAACATCACGGAAAAACCTGATGTTAATCGGGTCTTGATTCGCTTGACGCTGCTG”: the results for the binding signal in experiment [1] and in experiment [2] were 2.16 z-score and 3.55 z-score, respectively.

On to “CCGATTAACATCAAGGATTTTCCTGATGTTAATCGGGTCTTGATTCGCTTGACGCTGCTG”, for which the binding signal in experiment [1] turned out to be 1.44 z-score; in experiment [2], 3.08 z-score.

For “CCGATTAACATCAGGAATTCCACTGATGTTAATCGGGTCTTGATTCGCTTGACGCTGCTG”, the figures for the binding signal in experiment [1] and in experiment [2] were 3.07 z-score and 1.57 z-score, respectively.

As to “CCGATTAACATCAAGGAAATTCCTGATGTTAATCGGGTCTTGATTCGCTTGACGCTGCTG”, the binding signal in experiment [1] is 2.23 z-score; in experiment [2], 4.14 z-score.

Turning to “CCGATTAACATCAGGATTTTTTATGATGTTAATCGGGTCTTGATTCGCTTGACGCTGCTG”, the binding signal in experiment [1] came to 2.63 z-score; in experiment [2] it was 1.59 z-score.

For “CCGATTAACATCAAAAATTCCGTTGATGTTAATCGGGTCTTGATTCGCTTGACGCTGCTG”, the binding signal in experiment [1] was 1.08 z-score; in experiment [2], 2.1 z-score.

Consider “CCGATTAACATCAAAAAATTCCATGATGTTAATCGGGTCTTGATTCGCTTGACGCTGCTG”, for which the binding signal in experiment [1] was 2.59 z-score; in experiment [2], 1.71 z-score.

Turning to “CCGATTAACATCACGGTTTTTCCTGATGTTAATCGGGTCTTGATTCGCTTGACGCTGCTG”, the results for the binding signal in experiment [1] and in experiment [2] were 3.51 z-score and 3.6 z-score, respectively.

In the case of “CCGATTAACATCACGGAATTGCCTGATGTTAATCGGGTCTTGATTCGCTTGACGCTGCTG”, the figures for the binding signal in experiment [1] and in experiment [2] were 1.01 z-score and 1.14 z-score, respectively.

As for “CCGATTAACATCACAAAATTTCCTGATGTTAATCGGGTCTTGATTCGCTTGACGCTGCTG”, the binding signal in experiment [1] worked out at 1.74 z-score; in experiment [2], 1.72 z-score.

Turning to “CCGATTAACATCAGGAAATTTTATGATGTTAATCGGGTCTTGATTCGCTTGACGCTGCTG”, the binding signal in experiment [1] was 1.46 z-score; in experiment [2], 1.85 z-score.

Consider “CCGATTAACATCAAAAAAAGTACTGATGTTAATCGGGTCTTGATTCGCTTGACGCTGCTG”, for which the binding signal in experiment [1] turned out to be 7.01 z-score; in experiment [2], 1.54 z-score.

Turning to “CCGATTAACATCAGGGCTTTCCATGATGTTAATCGGGTCTTGATTCGCTTGACGCTGCTG”, the binding signal in experiment [1] is 3.94 z-score; in experiment [2] it was 3.39 z-score.

On to “CCGATTAACATCAGGATTTTTCATGATGTTAATCGGGTCTTGATTCGCTTGACGCTGCTG”, for which the binding signal in experiment [1] was 1.76 z-score; in experiment [2], 1.09 z-score.

On to “CCGATTAACATCAAAGAAATTCCTGATGTTAATCGGGTCTTGATTCGCTTGACGCTGCTG”, for which the figures for the binding signal in experiment [1] and in experiment [2] were 1.96 z-score and 1.44 z-score, respectively.

As to “CCGATTAACATCAAAAAATCTCCTGATGTTAATCGGGTCTTGATTCGCTTGACGCTGCTG”, the results for the binding signal in experiment [1] and in experiment [2] were 1.02 z-score and 1.21 z-score, respectively.

Turning to “CCGATTAACATCAAAAAACTTCCTGATGTTAATCGGGTCTTGATTCGCTTGACGCTGCTG”, the binding signal in experiment [1] amounted to 1.56 z-score; in experiment [2] it was 1.4 z-score.

On to “CCGATTAACATCAAAATTTTCCTTGATGTTAATCGGGTCTTGATTCGCTTGACGCTGCTG”, for which the binding signal in experiment [1] turned out to be 2.92 z-score; in experiment [2], 1.12 z-score.

With “CCGATTAACATCAGTACTTTCCATGATGTTAATCGGGTCTTGATTCGCTTGACGCTGCTG”, the binding signal in experiment [1] is 5.35 z-score; in experiment [2], 1.95 z-score.

Regarding “CCGATTAACATCAAAAATTCCGGTGATGTTAATCGGGTCTTGATTCGCTTGACGCTGCTG”, the binding signal in experiment [1] turned out to be 2.45 z-score; in experiment [2], 2.94 z-score.

As to “CCGATTAACATCAGGACTTTACATGATGTTAATCGGGTCTTGATTCGCTTGACGCTGCTG”, the binding signal came out at 6.1 z-score in experiment [1] and 1.25 z-score in experiment [2].

Consider “CCGATTAACATCAGGGCAAGTACTGATGTTAATCGGGTCTTGATTCGCTTGACGCTGCTG”, for which the binding signal in experiment [1] stood at 1.44 z-score; in experiment [2], 2.28 z-score.

With “CCGATTAACATCACGAAAATTCCTGATGTTAATCGGGTCTTGATTCGCTTGACGCTGCTG”, the binding signal in experiment [1] was determined as 1.12 z-score; in experiment [2], 1.41 z-score.

Regarding “CCGATTAACATCACGTAAAACCCTGATGTTAATCGGGTCTTGATTCGCTTGACGCTGCTG”, the binding signal in experiment [1] stood at 3.01 z-score; in experiment [2], 2.12 z-score.

For the sequence “CCGATTAACATCAATGGAATTCCTGATGTTAATCGGGTCTTGATTCGCTTGACGCTGCTG”, the binding signal in experiment [1] stood at 3.2 z-score; in experiment [2], 1.5 z-score.

Regarding “CCGATTAACATCAGGATTTACCATGATGTTAATCGGGTCTTGATTCGCTTGACGCTGCTG”, the results for the binding signal in experiment [1] and in experiment [2] were 3.08 z-score and 1.48 z-score, respectively.

Take “CCGATTAACATCACGGAAACCACTGATGTTAATCGGGTCTTGATTCGCTTGACGCTGCTG”: the binding signal was determined as 3.59 z-score in experiment [1] and 1.46 z-score in experiment [2].

Take “CCGATTAACATCAGGAAAGTCCATGATGTTAATCGGGTCTTGATTCGCTTGACGCTGCTG”: the binding signal in experiment [1] came out at 3.2 z-score; in experiment [2], 3.71 z-score.

For the sequence “CCGATTAACATCAGGTAACTACCTGATGTTAATCGGGTCTTGATTCGCTTGACGCTGCTG”, the binding signal in experiment [1] amounted to 3.08 z-score; in experiment [2], 3.17 z-score.

As to “CCGATTAACATCAAAAATTCCGCTGATGTTAATCGGGTCTTGATTCGCTTGACGCTGCTG”, the binding signal in experiment [1] turned out to be 1.22 z-score; in experiment [2], 1.89 z-score.

“CCGATTAACATCACGGAATTCCATGATGTTAATCGGGTCTTGATTCGCTTGACGCTGCTG”: the results for the binding signal in experiment [1] and in experiment [2] were 1.4 z-score and 1.3 z-score, respectively.

Turning to “CCGATTAACATCAATAAATTTCCTGATGTTAATCGGGTCTTGATTCGCTTGACGCTGCTG”, the binding signal in experiment [1] stood at 1.55 z-score; in experiment [2], 1.86 z-score.

Take “CCGATTAACATCAAAATTTCCACTGATGTTAATCGGGTCTTGATTCGCTTGACGCTGCTG”: the binding signal in experiment [1] was found to be 1.61 z-score; in experiment [2] it was 1.15 z-score.

The values above are taken from paper PMC5700166.
